# Measurements published in PubChem BioAssay (NCATS).
# “And” between values parts separate entries of the source, which are not always exact repeats. Identical values can stand only once. Results filed as inconclusive are left out. Entries that show only a call come without a potency. Some structures have more than one record in an assay (separate samples or runs), and their calls can disagree. The source made the active and inactive calls. The call rests on the fitted dose curve; in most records, active means well fitted curve in the direction sought with a large enough effect; inconclusive means small, poorly fitted or top-dose-only effect, or another doubt; inactive means no such curve, though single readings can be large; an effect the other way counts as inactive or inconclusive.
# What was measured:
# [1] = Viability qHTS for spleen associated tyrosine kinase inhibitor (SYKi) naive MV4-11 cells (AID 1963823); further: nearly all actives have a fitted effect of over 40% in size; further: potency means the concentration at half of the fitted maximal effect
# Procedure, shortened: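 Seeding of 500 SYKi-naive MV4-11 cells per well onto pre-dispensed compounds preceded a 72 hr incubation at 37 C. Luminescent CellTiter-Glo signal, read after 10 min at room temperature, reflected viable cells.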
# [2] = Quantitative highthroughput screen to assess conditional lethalithy of NOMO1 cells grown in RPMI1640 with untreated serum (RPMI+s) (AID 1963876); further: nearly all actives have a fitted effect of over 35% in size; further: potency means the concentration at half of the fitted maximal effect
# Procedure, shortened: (§1)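 Each medium arm—HPLM with 10% dialyzed FBS, or RPMI1640 with 5 mM glucose and 10% untreated or dialyzed FBS—was screened against an 11-point, 3-fold compound titration for 48 h at 37 °C, with CellTiter-Glo luminescence as endpoint.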
# [3] = Quantitative highthroughput screen to assess conditional lethalithy of NOMO1 cells grown in RPMI1640 with dialyzed fetal bovine serum (RPMI+ds) (AID 1963877); further: nearly all actives have a fitted effect of over 30% in size; further: potency means the concentration at half of the fitted maximal effect; on Viability: series mostly up to about 46 µM
# Procedure, shortened: as §1
# [4] = Quantitative highthroughput screen to assess conditional lethalithy of NOMO1 cells grown in Human Plasma-Like Medium with dialyzed fetal bovine serum (HPLM+ds) (AID 1963878); further: nearly all actives have a fitted effect of over 35% in size; further: potency means the concentration at half of the fitted maximal effect
# Procedure, shortened: as §1
# [5] = Quantitative highthroughput screen to assess conditional lethalithy of P12 Ichikawa cells grown in Human Plasma-Like Medium with dialyzed fetal bovine serum (HPLM+ds) (AID 1963879); details: Potency: viability; further: nearly all actives have a fitted effect of over 35% in size; further: potency means the concentration at half of the fitted maximal effect; on Viability: series mostly up to about 46 µM
# Procedure, shortened: as §1
# [6] = Quantitative highthroughput screen to assess conditional lethalithy of P12 Ichikawa cells grown in RPMI1640 with dialyzed fetal bovine serum (RPMI+ds) (AID 1963880); details: Potency: P12-Ichikawa viability; further: nearly all actives have a fitted effect of over 35% in size; further: potency means the concentration at half of the fitted maximal effect
# Procedure, shortened: as §1
# [7] = Quantitative highthroughput screen to assess conditional lethalithy of P12 Ichikawa cells grown in RPMI1640 with untreated serum (RPMI+s) (AID 1963881); details: Potency: viability; further: nearly all actives have a fitted effect of over 35% in size; further: potency means the concentration at half of the fitted maximal effect; on Viability: series mostly up to about 46 µM
# Procedure, shortened: as §1
# [8] = Quantitative highthroughput screen to assess conditional lethalithy of SEM cells grown in RPMI1640 with unreated serum (RPMI+s) (AID 1963883); further: nearly all actives have a fitted effect of over 35% in size; further: potency means the concentration at half of the fitted maximal effect
# Procedure, shortened: as §1
# [9] = Cellular viability qHTS for adrenocortical cancer (ACC) cell line SW-13 (AID 1963989); details: SW-13 ACC cells viability, CellTiter-Glo, 48 h; activity (max response): stronger effect = lower value;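 further: cells grown in serum-free medium with ITS supplement; nearly all actives have a fitted effect of over 65% in size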
# Procedure, shortened: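 Luminescent ATP read-out (CellTiter-Glo, 20 min at room temperature) measured metabolically competent SW-13 cells after 48 h compound treatment. Final concentrations spanned up to 46 uM; bortezomib served as positive control.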
# [10] = Cellular viability qHTS for adrenocortical cancer (ACC) cell line NCI-H295R (AID 1963990); further: nearly all actives have a fitted effect of over 60% in size; further: potency means the concentration at half of the fitted maximal effect
# Procedure, shortened: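 IC50 and maximal efficacy derive from four-parameter logistic modelling of titration curves, with reads scaled between DMSO-only wells (0%) and doxorubicin hydrochloride (100% inhibition). Compounds spanned up to 46 uM over 48 h.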
# [11] = Quantitative highthroughput screen to assess conditional lethalithy of SEM cells grown in Human Plasma-Like Medium with dialyzed fetal bovine serum (HPLM+ds) (AID 1963882); further: nearly all actives have a fitted effect of over 35% in size; further: potency means the concentration at half of the fitted maximal effect; on Viability: series mostly up to about 46 µM
# Procedure, shortened: as §1
# [12] = Quantitative highthroughput screen to assess conditional lethalithy of SEM cells grown in RPMI1640 with dialyzed fetal bovine serum (RPMI+ds) (AID 1963884); further: nearly all actives have a fitted effect of over 35% in size; further: potency means the concentration at half of the fitted maximal effect; on Viability: series mostly up to about 46 µM
# Procedure, shortened: as §1
# [13] = Viability qHTS for spleen associated tyrosine kinase inhibitor (SYKi) drug resistant MV4-11 cells (AID 1963824)
# Procedure, shortened: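 CellTiter-Glo luminescence, read 10 min after reagent addition, reports viability after a 72 hr compound exposure. Cells are an MV4-11 line made resistant to SYK inhibition, seeded at 500 per well onto compound-containing plates.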
SMILES,Potency [1],Potency [2],Potency [3],Potency [4],Potency [5],Potency [6],Potency [7],Potency [8],activity (max response) [9],Potency [10],Potency [11],Potency [12],Potency [13]
Cc1c(C(=O)Nc2ccc(N3C[C@@H](C)O[C@@H](C)C3)nc2)cccc1-c1ccc(OC(F)(F)F)cc1,inactive and 16.6 µM (active),5260 nM (active),11800 nM (active),3320 nM (active),2350 nM (active),4180 nM (active),4180 nM (active),1480 nM (active),-4.43% (inactive),10000 nM (active),–,–,–
c1cc(CN2CCCNCCNCCCNCC2)ccc1CN1CCCNCCNCCCNCC1,inactive,inactive,inactive,inactive,inactive,inactive,inactive,–,-19.4% (inactive),inactive,inactive,inactive,–
CC1CNc2c(cccc2S(=O)(=O)N[C@@H](CCCN=C(N)N)C(=O)N2CC[C@@H](C)C[C@@H]2C(=O)O)C1 (stereo partly specified),inactive,inactive,inactive,inactive,inactive,inactive,inactive,inactive,–,inactive,inactive,inactive,–
Clc1ccc(C(c2ccccc2Cl)C(Cl)Cl)cc1 (stereo unspecified),inactive,inactive,inactive,inactive,inactive,inactive,inactive,–,-27.3% (inactive),13000 nM (active),–,–,–
COC[C@@H](c1ccc(C(F)(F)F)cc1)N1CCN(C2(C)CCN(C(=O)c3c(C)ncnc3C)CC2)C[C@@H]1C,inactive,–,–,–,–,–,–,–,–,inactive,–,–,18600 nM (active)
Cc1ccc(NC(=O)C2(c3ccc4c(c3)OC(F)(F)O4)CC2)nc1-c1cccc(C(=O)O)c1,inactive,166 nM (active),209 nM (active),187 nM (active),187 nM (active),187 nM (active),148 nM (active),–,4.62% (inactive),inactive,93.5 nM (active),83.3 nM (active),–
O=C1CCCC(=O)C1C(=O)c1ccc(C(F)(F)F)cc1[N+](=O)[O-],inactive,inactive,inactive,inactive,inactive,inactive,–,inactive,6.97% (inactive),inactive,inactive,inactive,–
C[C@](Cc1c[nH]c2ccccc12)(NC(=O)OC1C2CC3CC(C2)CC1C3)C(=O)NC[C@H](NC(=O)CCC(=O)O)c1ccccc1 (stereo partly specified),inactive,inactive,inactive,inactive,inactive,inactive,inactive,inactive,0.678% (inactive),inactive,–,–,–
